In all, about 5,500 compounds went through this assay and about 2,000 (36%) were called active. Inconclusive results (about 18%) are left out. Cut-off read from the data, not from the text of the source: active = normalized growth mostly below about 0.91 (no sharp cut-off); inconclusive = no clear call, values can overlap the other calls; inactive = mostly above about 0.92. This is one part of the list.
Assay: chemical genetic growth profiling, strain panel (AID 1159580);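 note: tested at 20 µM; growth read once vehicle control cultures reached saturation at 30 °C; 1 = growth at the plate median or of vehicle wells; lower values mean less growth of the strain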
Conditions: growth OD
[1] = S. cerevisiae deletion strains, locus YAL013W, strain DEP1, hits give low values
[2] = S. cerevisiae deletion strains, locus YBR229C, strain ROT2, hits give low values
[3] = S. cerevisiae deletion strains, locus YDL101C, strain DUN1, hits give low values
[4] = S. cerevisiae deletion strains, locus YDL134C, strain PPH21, hits give low values
[5] = S. cerevisiae deletion strains, locus YDR150W, strain NUM1, hits give low values
[6] = S. cerevisiae deletion strains, locus YEL061C, strain CIN8, hits give low values
[7] = S. cerevisiae deletion strains, locus YGR078C, strain PAC10, hits give low values
[8] = S. cerevisiae deletion strains, locus YHR030C, strain SLT2, hits give low values
[9] = S. cerevisiae deletion strains, locus YHR087W, strain rtc3, hits give low values
[10] = S. cerevisiae deletion strains, locus YJR043C, strain POL32, hits give low values
[11] = S. cerevisiae deletion strains, locus YJR075W, strain HOC1, hits give low values
[12] = S. cerevisiae deletion strains, locus YLR039C, strain RIC1, hits give low values
[13] = S. cerevisiae deletion strains, locus YLR058C, strain SHM2 (second series), hits give low values
[14] = S. cerevisiae deletion strains, locus YLR085C, strain ARP6, hits give low values
[15] = S. cerevisiae deletion strains, locus YLR262C, strain YPT6, hits give low values
[16] = S. cerevisiae deletion strains, locus YML094W, strain GIM5, hits give low values
[17] = S. cerevisiae deletion strains, locus YMR219W, strain ESC1, hits give low values
[18] = S. cerevisiae deletion strains, locus YMR263W, strain SAP30, hits give low values
[19] = S. cerevisiae deletion strains, locus YNL153C, strain GIM3, hits give low values
[20] = S. cerevisiae deletion strains, locus YNL298W, strain CLA4 (second series), hits give low values
[21] = S. cerevisiae deletion strains, locus YNL322C, strain KRE1, hits give low values
[22] = S. cerevisiae deletion strains, locus YNR030W, strain Alg12, hits give low values
[23] = S. cerevisiae deletion strains, locus YPL055C, strain LGE1, hits give low values
[24] = S. cerevisiae deletion strains, locus YPL241C, strain CIN2, hits give low values
[25] = S. cerevisiae deletion strains, locus YPR135W, strain CTF4, hits give low values

Measured: normalized growth

COC(=O)c1ccccc1CSc1nccc(C(F)(F)F)n1
active: [4] 0.86 | [8] 0.671 | [11] 0.882 | [12] 0.743 | [14] 0.661 | [15] 0.752 | [22] 0.861
inactive: [1] 0.963 | [2] 0.938 | S. cerevisiae deletion strains, locus YCL061C, strain MRC1, hits give low values 0.956 | [3] 0.978 | [5] 0.939 | [6] 0.917 | [7] 0.927 | S. cerevisiae deletion strains, locus YGR229C, strain SMI1, hits give low values 0.969 | [9] 0.913 | [10] 0.957 | S. cerevisiae deletion strains, locus YKL190W, strain CNB1, hits give low values 0.931 | [13] 0.959 | [16] 0.946 | [17] 0.969 | [18] 0.975 | [19] 0.952 | [20] 0.895 | [21] 0.962 | [23] 0.849 | [24] 0.859 | [25] 0.657 | S. cerevisiae strains, strain wild type, hits give low values 0.926

CCOC(=O)c1cnc2nc(SC)nn2c1N
inactive: [1] 0.997 | [2] 1 | [3] 0.955 | [4] 0.995 | [5] 0.968 | [6] 1 | [7] 0.971 | [8] 0.855 | [9] 0.994 | [10] 0.935 | [11] 0.984 | [12] 1.03 | [13] 0.994 | [14] 0.88 | [15] 1.01 | [16] 0.942 | [17] 0.993 | [18] 0.983 | S. cerevisiae deletion strains, locus YMR307W, strain GAS1, hits give low values 0.909 | S. cerevisiae deletion strains, locus YNL128W, strain TEP1, hits give low values 0.988 | [19] 0.956 | [20] 0.968 | [21] 0.998 | [22] 0.982 | [23] 0.942 | [24] 0.982 | [25] 0.894

CCOC(=O)c1cnc2c(c(C)nn2C)c1Sc1nnc(SC)s1
active: S. cerevisiae deletion strains, locus YAR019C, strain CDC15, hits give low values 0.847 | S. cerevisiae deletion strains, locus YBL105C, strain PKC1, hits give low values 0.872 | S. cerevisiae deletion strains, locus YBR135W, strain CKS1, hits give low values 0.874 | S. cerevisiae deletion strains, locus YBR136W, strain MEC1, hits give low values 0.867 | S. cerevisiae deletion strains, locus YBR160W, strain CDC28, hits give low values 0.876 | S. cerevisiae deletion strains, locus YDL017W, strain CDC7, hits give low values 0.875 | S. cerevisiae deletion strains, locus YDL028C, strain MPS1, hits give low values 0.882 | [3] 0.911 | S. cerevisiae deletion strains, locus YDL132W, strain cdc53, hits give low values 0.841 | S. cerevisiae deletion strains, locus YDR052C, strain DBF4, hits give low values 0.89 | S. cerevisiae deletion strains, locus YDR054C, strain cdc34, hits give low values 0.779 | S. cerevisiae deletion strains, locus YDR226W, strain ADK1, hits give low values 0.871 | S. cerevisiae deletion strains, locus YER123W, strain YCK3, hits give low values 0.615 | S. cerevisiae deletion strains, locus YER133W, strain GLC7, hits give low values 0.657 | S. cerevisiae deletion strains, locus YFL009W, strain cdc4, hits give low values 0.851 | S. cerevisiae deletion strains, locus YFL029C, strain CAK1, hits give low values 0.845 | S. cerevisiae deletion strains, locus YFR003C, strain YPI1, hits give low values 0.887 | S. cerevisiae deletion strains, locus YFR019W, strain FAB1, hits give low values 0.73 | S. cerevisiae deletion strains, locus YFR028C, strain CDC14, hits give low values 0.891 | S. cerevisiae deletion strains, locus YGR092W, strain DBF2, hits give low values 0.431 | [8] 0.565 | S. cerevisiae deletion strains, locus YIL147C, strain SLN1, hits give low values 0.857 | S. cerevisiae deletion strains, locus YJR016C, strain ILV3, hits give low values 0.859 | S. cerevisiae deletion strains, locus YJR066W, strain TOR1 (second series), hits give low values 0.497 | S. cerevisiae deletion strains, locus YKL193C, strain SDS22, hits give low values 0.859 | S. cerevisiae deletion strains, locus YKL203C, strain TOR2, hits give low values 0.683 | S. cerevisiae deletion strains, locus YLR113W, strain HOG1, hits give low values 0.505 | S. cerevisiae deletion strains, locus YLR403W, strain SFP1, hits give low values 0.549 | S. cerevisiae deletion strains, locus YMR001C, strain CDC5, hits give low values 0.855 | S. cerevisiae deletion strains, locus YMR277W, strain FCP1, hits give low values 0.852 | S. cerevisiae deletion strains, locus YNL006W, strain LST8, hits give low values 0.881 | S. cerevisiae deletion strains, locus YNL161W, strain CBK1, hits give low values 0.88 | S. cerevisiae deletion strains, locus YNL207W, strain RIO2, hits give low values 0.844 | S. cerevisiae deletion strains, locus YNL222W, strain SSU72, hits give low values 0.867 | S. cerevisiae deletion strains, locus YNL307C, strain MCK1 (second series), hits give low values 0.596 | S. cerevisiae deletion strains, locus YOL078W, strain AVO1, hits give low values 0.859 | S. cerevisiae deletion strains, locus YOR329C, strain SCD5, hits give low values 0.872 | S. cerevisiae deletion strains, locus YPL153C, strain RAD53, hits give low values 0.62 | S. cerevisiae deletion strains, locus YPL209C, strain IPL1, hits give low values 0.886 | S. cerevisiae deletion strains, locus YPL256C, strain CLN2, hits give low values 0.789 | S. cerevisiae deletion strains, locus YPR025C, strain CCL1, hits give low values 0.879 | S. cerevisiae deletion strains, strain TSCII, hits give low values 0.846
inactive: S. cerevisiae deletion strains, locus YDL108W, strain KIN28, hits give low values 0.899 | S. cerevisiae deletion strains, locus YDL214C, strain PRR2, hits give low values 0.796 | S. cerevisiae deletion strains, locus YDR477W, strain SNF1, hits give low values 0.719 | S. cerevisiae deletion strains, locus YGR040W, strain KSS1, hits give low values 0.742 | S. cerevisiae deletion strains, locus YGR052W, strain FMP48, hits give low values 0.847 | S. cerevisiae deletion strains, locus YHR079C, strain IRE1, hits give low values 0.649 | S. cerevisiae deletion strains, locus YHR082C, strain KSP1, hits give low values 0.779 | S. cerevisiae deletion strains, locus YHR205W, strain SCH9, hits give low values 0.744 | S. cerevisiae deletion strains, locus YJL095W, strain BCK1, hits give low values 0.69 | S. cerevisiae deletion strains, locus YJL128C, strain PBS2, hits give low values 0.945 | S. cerevisiae deletion strains, locus YJL157C, strain FAR1, hits give low values 0.739 | S. cerevisiae deletion strains, locus YJR066W, strain TOR1, hits give low values 0.644 | S. cerevisiae deletion strains, locus YKL048C, strain ELM1, hits give low values 0.902 | S. cerevisiae deletion strains, locus YKL067W, strain YNK1, hits give low values 0.821 | S. cerevisiae deletion strains, locus YKL101W, strain HSL1, hits give low values 0.865 | S. cerevisiae deletion strains, locus YLR133W, strain CKI1, hits give low values 0.808 | S. cerevisiae deletion strains, locus YML070W, strain DAK1, hits give low values 0.759 | S. cerevisiae deletion strains, locus YMR205C, strain PFK2 (second series), hits give low values 0.859 | S. cerevisiae deletion strains, locus YNL020C, strain ARK1, hits give low values 0.802 | S. cerevisiae deletion strains, locus YNL183C, strain NPR1, hits give low values 0.715 | S. cerevisiae deletion strains, locus YOL136C, strain PFK27, hits give low values 0.714 | S. cerevisiae deletion strains, locus YOR061W, strain CKA2, hits give low values 0.813 | S. cerevisiae deletion strains, locus YOR119C, strain RIO1, hits give low values 0.77 | S. cerevisiae deletion strains, locus YOR231W, strain MKK1, hits give low values 0.701 | S. cerevisiae deletion strains, locus YPL031C, strain PHO85, hits give low values 0.67 | S. cerevisiae deletion strains, locus YPL204W, strain HRR25, hits give low values 0.667 | S. cerevisiae deletion strains, locus YPR106W, strain ISR1, hits give low values 0.934 | S. cerevisiae deletion strains, locus YPR111W, strain DBF20, hits give low values 0.928 | S. cerevisiae deletion strains, strain NNK1, hits give low values 0.917
